# Test results taken from PubChem BioAssay (Tox21).
# A number with no mark means an inactive call. The source made the active and inactive calls. Calls follow the shape of the dose curve; as a rule, active = well fitted curve in the direction sought with a large enough effect in the repeat runs; inconclusive = weak or mixed curves; inactive = flat fitted curve, though single readings scatter.
# Test: qHTS assay to test for compound auto fluorescence at 535 nm (green) in HEK293 cells (AID 720680)
# Conditions: green autofluorescence 485/535 nm; series mostly up to 91.3 µM
# Source text: U.S. Tox21 Program National Center for Advancing Translational Sciences [NCATS] NIH Chemical Genomics Center [NCGC] U.S. Environmental Protection Agency [EPA] National Institutes of Environmental Health Sciences [NIEHS] National Toxicology Program [NTP] U.S. Food and Drug Administration [FDA] Tox21 Assay Overview: Compound auto fluorescence often interferes with screening of the compound library against various biological targets and signaling pathways. Some of these compounds may have fluorophoric properties. Such properties may interfere with the assay outputs resulting in false positives and/or negatives. To decrease such complications and ensure the compound activities are relevant in terms of biological response, the Tox21 10K compound library was screened for auto fluorescence. From the fluorophores used as reporter signals in our screening assays, the auto fluorescence equivalencies of compounds against three fluorophores have been evaluated: Triamterene, Fluorescein and Rose Bengal sodium for blue, green and red fluorescence, respectively. The fluorescence intensities were measured using Excitation/Emission wavelengths at 405/460nm, 485/535nm and 540/590nm for blue, green and red labels, respectively. This assay includes the green fluorescence data.
# Tox21 Assay Protocol Summary: 2,000 HEK293 cells in 5 uL of culture medium containing 10% dialyzed FBS per well were dispensed into black wall/clear bottom 1536-well plates using a Multidrop Combi Dispenser (Thermo Scientific). The assay plates were incubated for 4-5 hr at 37C to allow cell attachment to the well bottom, followed by the transfer of 23 nL compound or DMSO vehicle by a pintool work station (Kalypsys, San Diego, CA). After the assay plates were incubated overnight at 37C and 5% CO2, fluorescence intensities in the assay plates were measured by an Envision (PerkinElmer, Shelton, CT) plate reader using three labels for measuring blue, green and red fluorescence at […] 460, 535 and 590nm respectively.
# % is scaled to controls: 0 for no effect and ±100 for the full control effect.
Compound,outcome,"fluorescence, % of fluorescein"
CC(Cc1ccccc1)NCCn1cnc2c1c(=O)n(C)c(=O)n2C (stereo not given),inactive,–
N#CN=C1SCCN1Cc1ccc(Cl)nc1,inactive,–
COc1cc(CCN)cc(OC)c1OC,inactive,–
O=C(O)C(F)(F)C(F)(F)C(F)(F)C(F)(F)C(F)(F)C(F)(F)F,inactive,–
CCOC(=O)COc1ccc(Cl)cc1Cl,inactive,–
CCC(C(N)=O)N1CCCC1=O (stereo not given),inactive,–
C[C@H]1CCCC(=O)CCC/C=C/c2cc(O)cc(O)c2C(=O)O1,inactive,–
C(COCC1CO1)OCC1CO1 (stereo not given),inactive,–
CCCOC(=O)Cc1ccc(OCC(=O)N(CC)CC)c(OC)c1,inactive,–
O=C1CCCCC1Cl (stereo not given),inactive,–
CC(C)(C)C(=O)C(Cl)Cl,inactive,–
ClC(Cl)(Cl)Cl,inactive,–
COc1cccc(C=O)c1,inactive,–
CCNc1nc(Cl)nc(NC(C)(C)C)n1,inactive,–
CCOP(=S)(OCC)SCCl,inactive,–
Cc1cccc2sc3nncn3c12,inactive,–
O=P(O)(O)CN(CP(=O)(O)O)CP(=O)(O)O,–,-0.175% [at 18.6 µM]
COC(=O)c1ccccc1CS(=O)(=O)NC(=O)Nc1nc(OC)cc(OC)n1,inactive,–
CCOC(=O)c1ncn2c1CN(C)C(=O)c1c(I)cccc1-2,inactive,–
CC(=O)CN(CC(C)=O)N=O,inactive,–

Compound,outcome,"fluorescence, % of fluorescein"
CNC(=O)O/N=C(/CSC)C(C)(C)C,inactive,–
CC(O)CCl (stereo not given),inactive,–
Cc1cc(OC(=O)N(C)C)nn1C(=O)N(C)C,inactive,–
O=C(O)C(Cl)Br (stereo not given),inactive,–
CCN(CCO)CCO,inactive,–
CCN[C@H](C)Cc1cccc(C(F)(F)F)c1,inactive,–
CCCCOC(C)=O,inactive,–
Cc1ccc2cc(C)ccc2c1,inactive,–
CC1N=C(N)OC1c1ccccc1 (stereo not given),inactive,–
CC(Cl)(Cl)Cl,inactive,–
COc1cccc([C@@]2(O)CCCC[C@@H]2CN(C)C)c1,inactive,–
Oc1ccc2c3c1O[C@H]1[C@@H](O)C=C[C@H]4[C@@H](C2)NCC[C@@]341,inactive,–
NC1(c2ccccc2)CCCCC1,inactive,–
CON(C)C(=O)Nc1ccc(Br)cc1,inactive,–
CCCC(C)(COC(N)=O)COC(N)=O,inactive,–
O=C(CCl)NCO,inactive,–
BrCC1CO1 (stereo not given),inactive,–
Clc1ccc(C(Cl)(Cl)Cl)cn1,inactive,–
CN(C)C(=O)Oc1cc(OC(=O)N(C)C)cc(C(O)CNC(C)(C)C)c1 (stereo not given),–,0.102% [at 18.6 µM]
CCN(CCO)CCn1c(Cc2ccccc2)nc2c1c(=O)n(C)c(=O)n2C,inactive,–
